According to PubChem BioAssay AID709 (SRMLSC, 2007):
About 3,600 (5.5%) of roughly 65,000 compounds were called active. This excerpt belongs to a sample that is enriched for actives. Unmarked numbers belong to inactive results.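 How the source made its calls: active means at 10 µM, mean starting fluorescence two-fold or more over control wells; inactive means the rest.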 Where a SMILES comes first, the peptide text is derived from it. The star is where a group is joined. Bz = O=C(c1ccccc1)*

test: intrinsic fluorescence of library compounds, ex339/em460 – biochemical, MLSMR library, data from DPM-DC assay, artefact control, profiling panel (AID 709); conditions: compound autofluorescence, ex339/em460 nm, NADH buffer; at 10 µM; active compounds read high; 1 = no-compound wells, NADH background;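 further: signal is the first read of a kinetic run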

| SMILES | fluorescence fold increase |
| --- | --- |
| CCOc1nc(OCC)nc(-n2cc(-c3ccccc3)nn2)n1 | 1.06 |
| COc1ccc(CC(=O)Nc2ccc(-c3nnc(-c4ccccc4)o3)cc2)cc1 | 2.23 (active) |
| CN(c1ccc(C(=O)N2CCc3ccccc3C2)cc1)S(C)(=O)=O | 1.11 |
| CCOC(=O)c1csc(NC(=O)c2ccc(S(=O)(=O)N3CCCC3)cc2)n1 | 2.49 (active) |
| Cc1c(C(=O)Nc2ccccc2Cl)oc2ccc(S(=O)(=O)N3CCC4(CC3)OCCO4)cc12 | 3.37 (active) |
| COc1ccc(-c2cn3ccsc3n2)cc1 | 1.08 |
| CCOc1ccc2[nH]c(=O)c(CN(Cc3nnnn3CCc3ccccc3)CC3CCCO3)cc2c1 (configuration not stated) | 1.82 |
| CCOc1ccc(C(CC(=O)O)NC(=O)COc2ccccc2)cc1 (configuration not stated) | 1.07 |
| COc1ccc(-c2c3c(=O)n(C)c(=O)n(C)c3cn2-c2cccc(OC)c2)cc1 | 1.94 |
| CCOC(=O)CSC1=C(C#N)C(c2sccc2C)CC(=O)N1 (configuration not stated) | 1.13 |
| C=C(C)c1cccc(C(C)(C)NC(=O)N2CCN(c3ncccn3)CC2)c1 | 1.1 |
| C=CCN(CC=C)C(=O)CN1C(=O)c2ccccc2C1=O | 1.04 |
| CCCOC(=O)Nc1sc2c(c1C(=O)OCC)CCC2 | 1.1 |
| Cc1c(C(=O)N2CCOCC2)[nH]c2ccc(OCc3ccccc3)cc12 | 1.13 |
| Cc1cccc(N(CC(O)CN(C)C)S(=O)(=O)c2ccccc2)c1 (configuration not stated) | 1.08 |
| COC(=O)c1cnn2c(C(F)(F)F)cc(-c3ccco3)nc12 | 2.46 (active) |
| CCCCC(=O)Nc1ccc(C(=O)NCCCn2ccnc2)cc1 | 1.13 |
| CCCOC(=O)CC1C(=O)NCCN1Cc1ccc(F)cc1 (configuration not stated) | 1.06 |
| CCn1c(=N)c(S(=O)(=O)c2ccc(F)cc2)cc2c(=O)n3ccccc3nc21 | 3.45 (active) |
| Cc1ccc(S(=O)(=O)Nc2ccc3ncccc3c2)cc1 | 1.18 |
| Cc1cc(C(=O)CC#N)c(C)n1CC(F)(F)F | 1.05 |
| CC1(C)Oc2ccc3ccc(=O)oc3c2/C(=C/NCCO)C1=O | 1.05 |
| CCCc1cc(=O)oc2c(C)c(O)c(CN3CCCCC3)cc12 | 2.34 (active) |
| C=CCNC(=O)CSc1nc2sc(C)c(C)c2c(=O)[nH]1 | 1 |
| CCOC(=O)c1cc2ccccc2nc1C | 1.08 |

| SMILES | fluorescence fold increase |
| --- | --- |
| COc1cc(C(=O)Nc2nccs2)cc(OC)c1OC | 1.09 |
| COc1ccc(N(Cc2cc3cc(OC)ccc3[nH]c2=O)S(C)(=O)=O)cc1 | 3 (active) |
| O=C(NC1CCCC1)c1ccc(Br)s1 | 1.08 |
| Cc1ccc(C(=O)OCC(=O)NCc2ccc3c(c2)OCO3)s1 | 0.99 |
| Cn1c(=O)oc2cc(S(=O)(=O)N3CCC(C(=O)Nc4ccc(OC(F)(F)F)cc4)CC3)ccc21 | 0.99 |
| CCn1nc(NC(=O)c2ccco2)c2cc3ccc(C)cc3nc21 | 3.62 (active) |
| COc1ccc(CCn2c(-c3ccco3)nc3nc4ccccc4nc32)cc1OC | 1.07 |
| CC(C)(CNCC(O)c1ccccc1)N1CCOCC1 (configuration not stated) | 1.05 |
| CCn1c(COc2ccccc2)nnc1SCC(=O)Nc1ccc2c(c1)OCCO2 | 1.12 |
| CC(=O)c1cc(C#N)c(SCC(=O)C(C)(C)C)nc1C | 1.08 |
| CCN(Cc1cc2cc(C)ccc2[nH]c1=O)S(=O)(=O)c1ccccc1 | 1.54 |
| C=CCn1c(=S)[nH]c2nc3c(cc2c1=O)COC(C)(C)C3 | 1.03 |
| c1ccc(-c2oc3ncnc(N4CCOCC4)c3c2-c2ccccc2)cc1 | 2.38 (active) |
| CCCC(=O)NC(C)C(c1cccs1)N1CCN(c2ccccc2)CC1 (configuration not stated) | 0.99 |
| O=C(O)C1CCCCC1C(=O)Nc1ccc(Cl)cc1 (configuration not stated) | 1.08 |
| Cc1ccc(S(=O)(=O)c2c(N)n(C)c3nc4ccccc4nc23)cc1 | 3.95 (active) |
| CCOc1cc2[nH]c(=S)n(CCCN3CCCC3=O)c(=O)c2cc1OCC | 1.07 |
| COc1ccc(CCNC(=O)c2cc(-c3ccc4c(c3)OCO4)on2)cc1OC | 1.07 |
| COc1cc(-c2nc(-c3ccncc3)no2)cc(OC)c1OC | 1.03 |
| Cc1ccc(NC(=O)c2cc(-c3ccc(C)o3)nc3ccccc23)nc1 | 2.48 (active) |
| Cc1nc2ccccc2c(=O)n1CCCn1ccnc1 | 1.18 |
| O=C(c1ccccc1-c1ccccc1)N1CCOCC1 | 0.82 |
| CCCc1nc2ccccc2c(C(=O)OCc2nnc(-c3cc(OC)c(OC)c(OC)c3)o2)c1CC | 1.12 |
| C=CCNc1nnc(C)c2ccccc12 | 1.09 |
| CCc1c(C)nc2cc(-c3cccs3)[nH]n2c1=O | 2.07 (active) |

| SMILES | fluorescence fold increase |
| --- | --- |
| Cc1cc(C)nc(N(C#N)CC(=O)Nc2ccccc2)n1 | 1.1 |
| Cn1c(=O)c2c(nc(CN3CCOCC3)n2Cc2ccccc2)n(C)c1=O | 1.04 |
| N#Cc1nc(COc2ccc(-c3ccccc3)cc2)oc1NCc1cccnc1 | 1.07 |
| COCCNC(=O)c1snc2ccc(Cl)cc12 | 1.2 |
| COc1ccc(C(=O)Nc2nncs2)c(OC)c1 | 1.05 |
| O=C(CN1CCN(C(=O)c2cccc(F)c2)CC1)Nc1ccccc1F | 1.17 |
| COc1ccc(C2C3=C(OC(C)=O)c4ccccc4C3=Nc3c2c(=O)n(C)c(=O)n3C)cc1 (configuration not stated) | 1.09 |
| Cc1ccc(C)c(S(=O)(=O)n2cnc3ccccc32)c1 | 1.02 |
| CC(NCCO)C(=O)C12CC3CC(CC(C3)C1)C2 (configuration not stated) | 1.13 |
| CC(=O)OCc1cc2cc(C)ccc2[nH]c1=O | 1.43 |
| N#Cc1nc(-c2ccc(OCc3ccccc3)cc2)oc1NCCCN1CCOCC1 | 3.88 (active) |
| CCCCn1nnnc1NCc1cc(OC)c(OC)c(OC)c1 | 1.07 |
| O=c1[nH]c(=O)n(Cc2ccco2)c2c1C(C(F)(F)F)(C(F)(F)F)N=C(c1ccco1)N2 | 1.16 |
| c1ccc2cc3[nH]c(CN4CCCCC4)nc3cc2c1 | 1.35 |
| Cn1c(C(=O)NCCCN2CCCCC2)cc2sccc21 | 1.19 |
| CN(C(=O)c1ccccn1)c1nnc(-c2ccccn2)s1 | 3.72 (active) |
| Cc1cn(C2C=CC(CO)O2)c(=O)[nH]c1=O (configuration not stated) | 1.07 |
| O=C(NCc1ccccn1)c1cnc2sccn2c1=O | 2.7 (active) |
| COc1ccc(C2CC(c3ccc(C)cc3)Nc3nc(N)nn32)cc1 (configuration not stated) | 1.09 |
| COc1cccc(-c2nc3cc(C)ccc3o2)c1 | 1.2 |
| O=C(c1cccs1)N1CCN(C(=O)N2CCOCC2)CC1 | 1.11 |
| COc1ccccc1CNC(=O)Cn1cc2c(n1)CCCC2 | 1.13 |
| COc1ccc(-n2ncc3c(N4CCc5ccccc54)ncnc32)cc1 | 3.76 (active) |
| CCN(CC)c1ccc2oc(=O)c(C)nc2c1 | 0.59 |
| COc1ccccc1N1CCN(C(=O)Cn2nnc(-c3cccs3)n2)CC1 | 1.07 |

| SMILES | fluorescence fold increase |
| --- | --- |
| Cn1c(=O)[nH]c(=O)c2c1nc(CN1CCN(c3ccccc3F)CC1)n2CCc1ccccc1 | 1.09 |
| COc1ccc2[nH]c(=O)c(-c3noc(-c4ccc(F)cc4)n3)cc2c1 | 1.38 |
| O=C(NC(Cc1ccccc1)C(=O)N1CCCC1C(=O)O)c1ccccc1 (stereo not drawn) (Bz-Phe-Pro-OH; configuration not given here) | 0.84 |
| COc1cccc(-c2nnc(NC(=O)c3ccc(S(=O)(=O)N(CC(C)C)CC(C)C)cc3)o2)c1 | 3.77 (active) |
| CN(C)CCCNC(=O)c1ccc2[nH]c3ccccc3c2c1 | 3.36 (active) |
| Cc1ccccc1CN1CCN(CC(=O)NCc2ccccn2)C1=O | 1.13 |
| O=C(Cn1nc(Cc2cccnc2)c2ccccc2c1=O)NCC1CCCO1 (configuration not stated) | 1.03 |
| O=C1C(C=NCC2CCCO2)=C(O)c2ccccc21 (configuration not stated) | 1.09 |
| CCOC(=O)c1ccc(NC(=O)CSc2ncccn2)cc1 | 1.02 |
| CC(C)CNC(=O)C1CCCN(S(=O)(=O)c2ccc(-n3cnnn3)cc2)C1 (configuration not stated) | 1.07 |
| O=C(Nc1cnn(Cc2ccc(Cl)cc2)c1)C1CCCC1 | 1.03 |
| O=C(CSc1nnnn1C1CCCC1)Nc1ccc2c(c1)OCCO2 | 1.11 |
| COc1ccc(OC)c(-n2cc3c(=O)n(C)c(=O)n(C)c3c2)c1 | 1.3 |
| CC1(C)CC(=O)NC=C(c2ccccc2)C1 | 1.06 |
| COc1ccc(-n2c(SC)nc(O)cc2=O)cc1 | 1.1 |
| Cc1ccc(OCC(=O)Nc2ccc(-c3nnc(-c4ccco4)o3)cc2)cc1 | 1.37 |
| CC1CCN(C(=O)CSc2ccc3nnc(-c4cccc(F)c4)n3n2)CC1 | 1.4 |
| Cc1ccc(S(=O)(=O)NCc2nc3ccccc3c(=O)n2N)cc1 | 1.1 |
| CC(=O)Oc1ccc2c(C)c(CC(C)O)c(=O)oc2c1 (configuration not stated) | 3.67 (active) |
| COc1ccc2c(c1)CCc1c(C(=O)N3CCCC3)noc1-2 | 1.1 |
| O=C(NCc1ccc(Cl)c(Cl)c1)c1cccnc1 | 0.91 |
| O.O.O.O=S(=O)([O-])OC[C@H]1O[C@@H](O[C@]2(COS(=O)(=O)[O-])O[C@H](OS(=O)(=O)[O-])[C@@H](OS(=O)(=O)[O-])[C@@H]2OS(=O)(=O)[O-])[C@H](OS(=O)(=O)[O-])[C@@H](OS(=O)(=O)[O-])[C@@H]1OS(=O)(=O)[O-].[Al] | 1.14 |
